PubChem BioAssay (EPA / NIEHS)
Results filed as inconclusive are left out. The source made the active and inactive calls. How the source made its calls: active means hit-call score of the fitted dose curve at least 0.9, where 1 is the maximum; inconclusive means response in the unintended direction; inactive means score below 0.9.

These molecules were tested against Retinoic acid receptor RXR-alpha (Homo sapiens) (UniProt P19793) (assay: ATG_RXRa_TRANS: Attagene TRANS-FACTORIAL HepG2 Assay for human Retinoid X Receptor alpha (RXRa) (AID 2283012)).
Retinoic acid receptor RXR-alpha (Homo sapiens), sequence (P19793 whole entry, looked up): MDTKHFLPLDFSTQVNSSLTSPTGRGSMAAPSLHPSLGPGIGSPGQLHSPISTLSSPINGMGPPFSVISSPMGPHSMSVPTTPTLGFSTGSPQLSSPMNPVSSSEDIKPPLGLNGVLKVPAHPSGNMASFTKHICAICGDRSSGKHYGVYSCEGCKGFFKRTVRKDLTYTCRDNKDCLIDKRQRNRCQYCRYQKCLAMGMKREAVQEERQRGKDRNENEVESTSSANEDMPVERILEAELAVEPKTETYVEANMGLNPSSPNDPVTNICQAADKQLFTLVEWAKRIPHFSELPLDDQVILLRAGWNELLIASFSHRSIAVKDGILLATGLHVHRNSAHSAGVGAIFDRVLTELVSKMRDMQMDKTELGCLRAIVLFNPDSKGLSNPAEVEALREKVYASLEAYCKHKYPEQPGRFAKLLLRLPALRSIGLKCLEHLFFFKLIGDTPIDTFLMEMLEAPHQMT
Method: ATG_TRANS is a cell-based, multiplexed-readout assay that uses HepG2, a human liver cell line, with measurements taken at 24 hours after chemical dosing in a 24-well plate.ATG_RXRa_TRANS is one of 30 assay component(s) measured or calculated from the ATG_TRANS assay. It is designed to make measurements of mRNA induction, a form of inducible reporter, as detected with fluorescence intensity signals by Reverse transcription polymerase chain reaction (RT-PCR) and Capillary electrophoresis technology.Data from the assay component ATG_RXRa_TRANS was analyzed into 1 assay endpoint. This assay endpoint, ATG_RXRa_TRANS, was analyzed in the positive analysis fitting direction relative to DMSO as the negative control and baseline of activity. Using a type of inducible reporter, measures of mRNA for gain-of-signal activity can be used to understand the reporter gene at the transcription factor-level as they relate to the gene RXRA. Furthermore, this assay endpoint can be referred to as a primary readout, because this assay has produced multiple assay endpoints where this one serves a reporter gene function. To generalize the intended target to other relatable targets, this assay endpoint is annotated to the nuclear receptor intended target family, where the subfamily is non-steroidal.
Human liver HepG2 cells are transiently transfected with multiple reporter transcription units (MRTUs) in 6-well plates using FuGene 6 reagent (Roche; 3 ml FuGene/1 mg DNA). The MRTU constructs are regulated by a cis-regulating element (promoter). […] A major difference between the CIS and TRANS system is that in CIS activities of endogenous TFs are measured, whereas the TRANS assay evaluates changes in activities of exogenous, chimeric NR-Gal4 proteins. […] At the end of 24 hour incubation, total RNA was isolated using TriZol reagent (Invitrogen). The isolated RNA is then reverse-transcribed using oligo(dT) primer and Mo-MLV reverse transcriptase (Invitrogen) with DNAse I (Ambion) treatment for 30 min. The one-tenth of the produced cDNA was amplified by PCR using Taq DNA polymerase (Invitrogen) and two reporter sequence-specific primers. The PCR products were fluorescently labeled by primer extension with 6-arboxyfluorescein (6-FAM) 5'-labeled reporter sequence-specific primer (2 min at 95 C, 20 s at 68 C and 10 min at 72 C) and these products were digested with 5U of HpaI (New England Biolabs) for 2h at 37 C. The fragments were purified using Qiaquick PCR columns (Qiagen), analyzed on an ABI 3130xL genetic analyzer (Applied Biosystems) with peak positions identified by using a set of X-rhodamine (ROX)-labeled MapMarker1000 molecular weight standards (BioVentures). The raw capillary electrophoresis data was processed using Attagraph software (Attagene).

Question: Which outcome does the source give for CCN(CC)c1ccc(N=Nc2ccccc2)cc1 here?
Answer: inactive

Question: Brc1nc2ccccc2s1 was tested. Which outcome did it give?
Answer: inactive

Question: CCCCCCCCCCCCC[N+](C)(C)Cc1ccccc1 was tested. Which outcome did it give?
Answer: inactive

Question: Which outcome does the source give for CCCCCCCCn1sc(Cl)c(Cl)c1=O here?
Answer: inactive

Question: With CO[Si](C)(CCC(F)(F)C(F)(F)C(F)(F)C(F)(F)C(F)(F)C(F)(F)F)OC as the molecule, how does the outcome read?
Answer: inactive

Question: How did the outcome turn out when O=S(=O)(Cl)C(F)(F)C(F)(F)C(F)(F)C(F)(F)C(F)(F)C(F)(F)C(F)(F)C(F)(F)F was run?
Answer: inactive

Question: How did the outcome turn out when O=C1c2ccccc2C(=O)c2c(Cl)cccc21 was run?
Answer: inactive

Question: Which outcome does the source give for OCCCCC(F)(F)C(F)(F)C(F)(F)C(F)(F)F here?
Answer: inactive

Question: O=C(O)C(F)(F)C(F)(F)C(F)(F)OC(F)(F)F was tested. Which outcome did it give?
Answer: inactive

Question: For OCCC(O)CO (stereo not given), which outcome is on record?
Answer: inactive

Question: c1ccc(C[P+](c2ccccc2)(c2ccccc2)c2ccccc2)cc1 was tested. Which outcome did it give?
Answer: inactive

Question: With CC(C)(C)c1cc(CCC(=O)NCCCCCCNC(=O)CCc2cc(C(C)(C)C)c(O)c(C(C)(C)C)c2)cc(C(C)(C)C)c1O as the molecule, how does the outcome read?
Answer: inactive

Question: How did the outcome turn out when CCOCOCC was run?
Answer: inactive

Question: Which outcome does the source give for Nc1cccnc1N here?
Answer: inactive

Question: CCCC(=O)OCC(COC(=O)CCC)OC(=O)CCC was tested. Which outcome did it give?
Answer: inactive

Question: With NC(=O)C(F)(F)C(F)(F)C(F)(F)F as the molecule, how does the outcome read?
Answer: inactive

Question: With C=C(C)C(=O)OCC(F)(F)C(F)(F)C(F)(F)C(F)F as the molecule, how does the outcome read?
Answer: inactive

Question: CC(C)(C)C(=O)C1C(=O)c2ccccc2C1=O was tested. Which outcome did it give?
Answer: inactive

Question: Which outcome does the source give for COC(F)(C(F)F)C(F)(F)F (stereo not given) here?
Answer: inactive

Question: O=C(O)CCC(F)(F)C(F)(F)C(F)(F)C(F)(F)C(F)(F)C(F)(F)C(F)(F)F was tested. Which outcome did it give?
Answer: inactive

Question: With F[Si-2](F)(F)(F)(F)F as the molecule, how does the outcome read?
Answer: inactive

Question: Which outcome does the source give for CC(C)Nc1ccc(NC(C)C)c2c1C(=O)c1ccccc1C2=O here?
Answer: inactive

Question: How did the outcome turn out when Cc1ccc(O)c(-n2nc3ccccc3n2)c1 was run?
Answer: inactive

Question: Which outcome does the source give for OCC(F)(F)C(F)(F)C(F)(F)C(F)(F)C(F)(F)C(F)(F)CO here?
Answer: inactive

Question: For OCCCC(F)(F)C(F)(F)C(F)(F)C(F)(F)C(F)(F)C(F)(F)C(F)(F)C(F)(F)F, which AC50 is on record?
Answer: 23.8 µM (active)

Question: Cc1ccc([N+](=O)[O-])c(C)c1 was tested. Which outcome did it give?
Answer: inactive

Question: How did the outcome turn out when C[Si](C)O[Si](C)C was run?
Answer: inactive

Question: Which outcome does the source give for CC(C)CCCC(C)CCO (stereo not given) here?
Answer: inactive

Question: How did the outcome turn out when CCCCC(CC)COC(=O)c1ccc(N(C)C)cc1 (stereo not given) was run?
Answer: inactive

Question: For COc1ccccc1C=O, which outcome is on record?
Answer: inactive

Question: CCC(C)CO (stereo not given) was tested. Which outcome did it give?
Answer: inactive

Question: With CN(C(=O)C(F)(F)C(F)(F)C(F)(F)F)[Si](C)(C)C as the molecule, how does the outcome read?
Answer: inactive

Question: Which outcome does the source give for NS(=O)(=O)C(F)(F)C(F)(F)C(F)(F)C(F)(F)C(F)(F)C(F)(F)F here?
Answer: inactive

Question: Which outcome does the source give for OCC(F)(F)C(F)(F)C(F)(F)CO here?
Answer: inactive

Question: For O=C(O)CCC(F)(F)C(F)(F)C(F)(F)F, which outcome is on record?
Answer: inactive

Question: For CCN(CCO)S(=O)(=O)C(F)(F)C(F)(F)C(F)(F)C(F)(F)C(F)(F)C(F)(F)C(F)(F)C(F)(F)F, which outcome is on record?
Answer: inactive

Question: FC(F)(F)C(F)(F)C(F)(F)C(F)(F)C(F)(F)C(F)(F)CC[Si](Cl)(Cl)Cl was tested. Which outcome did it give?
Answer: inactive

Question: C=CC(=O)OCCC(F)(F)C(F)(F)C(F)(F)C(F)(F)F was tested. Which outcome did it give?
Answer: inactive

Question: With NCC(F)(F)C(F)(F)C(F)(F)C(F)(F)C(F)(F)C(F)(F)C(F)(F)C(F)(F)F as the molecule, how does the outcome read?
Answer: inactive

Question: For O=S(=O)(O)c1ccc(Cl)cc1, which outcome is on record?
Answer: inactive
